According to PMC7826789 (International Journal of Molecular Sciences, 2021):

How the values were obtained:
Conditions in all cases: Compound Concentration (nM):1000
LRRK2 = test system: LRRK2
LTK = test system: LTK
LYN = test system: LYN
LZK = test system: T1, LZK
T1 construct: gene MAP3K13

MAK = test system: MAK
MAP3K15 = test system: MAP3K15
MAP3K1 = test system: MAP3K1
MAP3K2 = test system: MAP3K2
MAP3K3 = test system: MAP3K3
MAP3K4 = test system: MAP3K4
MAP4K2 = test system: MAP4K2
MAP4K3 = test system: MAP4K3
MAP4K4 = test system: MAP4K4
MAP4K5 = test system: MAP4K5
MAPKAPK2 = test system: MAPKAPK2
MAPKAPK5 = test system: MAPKAPK5
MARK1 = test system: MARK1
MARK2 = test system: MARK2
MARK3 = test system: MARK3
MARK4 = test system: MARK4
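Also: KINOMEscan scanMAX binding as percent activity remaining versus control; lower means stronger binding.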

SMILES	Percent Control (LRRK2)	Percent Control (LTK)	Percent Control (LYN)	Percent Control (LZK)	Percent Control (MAK)	Percent Control (MAP3K15)	Percent Control (MAP3K1)	Percent Control (MAP3K2)	Percent Control (MAP3K3)	Percent Control (MAP3K4)	Percent Control (MAP4K2)	Percent Control (MAP4K3)	Percent Control (MAP4K4)	Percent Control (MAP4K5)	Percent Control (MAPKAPK2)	Percent Control (MAPKAPK5)	Percent Control (MARK1)	Percent Control (MARK2)	Percent Control (MARK3)	Percent Control (MARK4)
COc1ccc2c(-c3ccnc(Nc4cccc(OC(F)(F)F)c4)n3)cnn2n1 [GW810372X]	72%	100%	100%	100%	100%	100%	70%	96%	90%	71%	94%	100%	100%	100%	100%	100%	100%	100%	100%	82%
NS(=O)(=O)c1ccc(N/N=C2\C(=O)Nc3ccc(-c4cnco4)cc32)cc1 [GW276655]	44%	100%	100%	62%	100%	75%	100%	79%	74%	82%	80%	85%	62%	84%	100%	100%	44%	85%	100%	68%
NS(=O)(=O)c1ccc(Nc2ncc(-c3ccccc3)o2)cc1 [GW572399X]	76%	100%	100%	100%	100%	99%	59%	87%	100%	100%	82%	100%	100%	100%	100%	100%	100%	100%	94%	100%
COc1cc2ncnc(Nc3ccc4c(cnn4Cc4ccccc4)c3)c2cc1OC.Cl [GW282449A]	100%	46%	46%	100%	100%	98%	84%	100%	100%	100%	93%	95%	100%	88%	72%	88%	100%	100%	100%	100%
CCS(=O)(=O)c1ccc(OC)c(Nc2ncc(-c3cccc(F)c3)o2)c1 [GW621970X]	90%	100%	36%	100%	100%	95%	80%	100%	100%	100%	91%	100%	100%	100%	92%	94%	96%	100%	100%	92%
CC(C)COC(=O)c1ccc2c(c1)/C(=C/Nc1ccc(S(N)(=O)=O)cc1)C(=O)N2 [GW416981X]	56%	100%	100%	100%	100%	100%	67%	66%	90%	100%	76%	95%	86%	87%	100%	100%	100%	73%	93%	81%
Nc1ncnc2occ(-c3ccc(NC(=O)Nc4cc(C(F)(F)F)ccc4F)cc3)c12 [GW770249X]	77%	4.5%	29%	100%	100%	100%	51%	91%	91%	94%	27%	29%	56%	11%	100%	100%	83%	94%	71%	94%
COc1ccc(COc2ccc(Cc3cnc(N)nc3N)cc2OC)cc1 [GW632580X]	83%	86%	100%	77%	89%	95%	65%	97%	91%	90%	97%	82%	100%	99%	95%	97%	83%	93%	66%	57%
C/C(Nc1ccc(S(N)(=O)=O)cc1)=C1/C(=O)Nc2ccccc21 [GW335962X]	55%	78%	87%	97%	98%	93%	62%	53%	55%	100%	49%	67%	89%	100%	100%	100%	83%	72%	96%	87%
NS(=O)(=O)c1ccc(N/N=C2\C(=O)Nc3ccc(C(=O)NCCc4c[nH]cn4)cc32)cc1 [GW300660X]	78%	100%	100%	100%	100%	100%	47%	82%	96%	100%	71%	86%	100%	100%	100%	100%	90%	100%	100%	100%
COc1cc(C=NNc2ncnc3c2cnn3-c2ccccc2)ccc1O [GW513184X]	100%	100%	74%	98%	78%	100%	100%	99%	73%	100%	89%	100%	66%	94%	100%	97%	97%	90%	100%	93%
COc1cccc(-n2ncc3c(N/N=C/c4ccncc4)ncnc32)c1 [GW784752X]	91%	100%	58%	100%	100%	97%	70%	100%	84%	89%	95%	100%	96%	100%	88%	89%	100%	100%	100%	84%
COC(=O)Nc1nc2ccc(Oc3ccc(NC(=O)Nc4cc(C(F)(F)F)ccc4F)cc3)cc2s1.Cl [GW693917A]	39%	18%	19%	78%	100%	100%	53%	92%	79%	80%	78%	100%	57%	71%	94%	78%	100%	78%	73%	99%
CN(C)CCNC(=O)Nc1ccc(N(C)c2ccnc(Nc3ccc(CS(C)(=O)=O)cc3)n2)cc1.Cl [GW830900A]	83%	100%	100%	75%	100%	100%	82%	69%	84%	99%	80%	69%	66%	77%	100%	93%	84%	67%	55%	100%
COc1cc(N2CCN(C(C)C)CC2)ccc1Nc1nc(Nc2ccc(F)cc2C(=O)NC[C@@H](O)CO)c2cc[nH]c2n1 [GSK1392956A]	12%	66%	92%	100%	100%	93%	86%	100%	88%	94%	91%	100%	94%	96%	85%	94%	90%	59%	86%	100%
CCn1c(-c2nonc2N)nc2c(C#CC(C)(C)O)nc(OCCNC)cc21.Cl [GSK949675]	100%	100%	100%	91%	100%	100%	100%	6.9%	28%	100%	84%	100%	95%	57%	100%	100%	100%	90%	100%	100%
C[C@@H](Oc1cc(-n2cnc3ccc(OC4CCN(C)CC4)cc32)sc1C(N)=O)c1ccccc1Cl [GSK579289A]	77%	24%	93%	78%	100%	95%	41%	83%	65%	67%	24%	93%	49%	36%	100%	100%	85%	77%	80%	89%
COc1cccc(-c2c[nH]c3c(N/N=C/c4ccncc4)ncnc23)c1 [GW814408X]	100%	98%	50%	93%	100%	100%	92%	65%	57%	100%	78%	93%	65%	68%	100%	100%	89%	100%	100%	99%
Cl.c1ccc(Cc2nc3ccc(Nc4ncnc5ccccc45)cc3[nH]2)cc1 [GR269666A]	100%	100%	93%	100%	100%	100%	100%	100%	100%	100%	92%	100%	100%	100%	76%	100%	100%	100%	97%	96%
COc1cc2ncn(-c3cc(O[C@H](C)c4ccccc4Cl)c(C(N)=O)s3)c2cc1OC [GSK237701A]	70%	26%	81%	70%	100%	100%	2.6%	84%	83%	100%	50%	33%	90%	7.5%	100%	100%	77%	100%	100%	74%
